For 30 compounds, cell viability activity results are on record in the supplement of paper PMC9177965.

Assay [1] relates to HT29 RNF43 G659fs (RNF43 659mut, CRISPR-edited). Nature of the assay: cell viability activity relative to DMSO (negative = inhibition); higher = more viable cells (less growth inhibition). The note with it: 5 µM; 96 h. On the procedure: (§1)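 Broad Repurposing Library primary screen at a single dose of 5 uM. HT29 sg-Ctrl and HT29 RNF43 G659fs CRISPR-edited isogenic cells were seeded at 2500 cells/well in 384-well plates in duplicate and treated for 96 h. Viability was read by CellTiter-Glo and reported as % activity relative to DMSO, with MG132 as the positive control (negative = growth inhibition).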

Assay [2] concerns HT29 sg-Ctrl (RNF43 wildtype). Described as above. The conditions noted are these: 5 µM; 96 h. On the procedure:
as §1

With `CC[C@@H](C)Nc1cc(C(=O)N[C@H]2C[C@H]3CC[C@@H](C2)N3c2ccc(C(=O)C3CC3)cn2)c(C)cc1C(N)=O`, the cell viability activity in assay [1] is -85.8%; in assay [2] it was -84.4%.
Turning to `COc1ccc(S(=O)(=O)Nc2cccnc2Nc2ccc(O)cc2)cc1`, the cell viability activity was -63.9% in assay [1] and -55.9% in assay [2].
Take `CN1c2ccccc2C(=O)N2CCc3c([nH]c4ccccc34)[C@@H]21`: the cell viability activity in assay [1] is -24.8%; in assay [2], -3.62%.
On to `C[C@H](Oc1ccc(S(C)(=O)=O)cc1C(=O)N1CCN(c2ncc(C(F)(F)F)cc2F)CC1)C(F)(F)F`, for which the figures for the cell viability activity in assay [1] and in assay [2] were -65.2% and -57.9%, respectively.
The matching figures for `Cc1cnc(Nc2ccc(OCCN3CCCC3)cc2)nc1Nc1cccc(S(=O)(=O)NC(C)(C)C)c1`: -95% and -92.4%.
In the same order, the values of `N=C(NCCCCCCNC(=N)NC(=N)Nc1ccc(Cl)cc1)NC(=N)Nc1ccc(Cl)cc1` are -45.1% and -24.9%.
In the same order, the values of `C=CC(=O)Nc1cccc(Sc2nc(Nc3ccc(N4CCN(C)CC4)cc3)ncc2Cl)c1` are -59.9% and -42.7%.
With `CNc1ncc2cc(-c3cc(NC(=O)NCCC(C)(C)C)c(F)cc3C)c(C)nc2n1`, the results for the cell viability activity in assay [1] and in assay [2] were -69% and -58.9%, respectively.
`CCc1cnn2c(NCc3ccc[n+]([O-])c3)cc(N3CCCC[C@H]3CCO)nc12`: the cell viability activity in assay [1] is -88.2%; in assay [2] it was -84.3%.
The matching figures for `CN[C@H](C(=O)N[C@H](C(=O)N(C)[C@H](/C=C(\C)C(=O)O)C(C)C)C(C)(C)C)C(C)(C)c1ccccc1`: -56.6% and -33.2%.
The matching figures for `Nc1cc(C(F)(F)F)c(-c2cc(N3CCOCC3)nc(N3CCOCC3)n2)cn1`: -75.9% and -60.1%.
In the same order, the values of `Cc1cnc(Nc2ccc(F)cc2Cl)nc1-c1c[nH]c(C(=O)N[C@H](CO)c2cccc(Cl)c2)c1` are -73.7% and -76%.
As for `CN(NC(=O)CC(=O)NN(C)C(=S)c1ccccc1)C(=S)c1ccccc1`, the cell viability activity is -30.6% in assay [1] and -15.3% in assay [2].
In the same order, the values of `Nc1nc(Nc2ccc3c(c2)CCC(N2CCCC2)CC3)nn1-c1cc2c(nn1)-c1ccccc1CCC2` (stereo not given) are -28.9% and -31.9%.
In the same order, the values of `Cc1ccc(/C=C2\CNC/C(=C\c3ccc(C)cc3)C2=O)cc1` are -93.6% and -92.7%.
As to `OC1(c2ccc(Cl)c(C(F)(F)F)c2)CCN(CCCC(c2ccc(F)cc2)c2ccc(F)cc2)CC1`, the cell viability activity was -83% in assay [1] and -60.6% in assay [2].
In the same order, the values of `CN(C)CCN1C(=O)c2cccc3cc(N)cc(c23)C1=O` are -53.7% and -47.7%.
`C/C(=N/Nc1nnc2c(n1)[nH]c1c(C)cccc12)c1ccccn1`: the cell viability activity is -87.6% in assay [1] and -86.8% in assay [2].
Consider `CN(C)C(=O)[C@H](O)[C@H](Cc1ccccc1)NC(=O)c1cc2cc(Cl)ccc2[nH]1`, for which the cell viability activity in assay [1] was -26.8%; in assay [2] it was 7.41%.
Consider `CNCCC=C1c2ccccc2CCc2ccccc21`, for which the cell viability activity in assay [1] is -70.1%; in assay [2], -77.1%.
The matching figures for `Cc1ccccc1CN1C(=O)C2=C(CCN(Cc3ccccc3)C2)N2CCN=C12`: -72.9% and -76.7%.
For the compound `Cc1nc2ccccc2n1Cc1ccc(Cl)cc1`, the cell viability activity is -60.5% in assay [1] and -39.4% in assay [2].
The matching figures for `C[C@H]1O[C@@H](O[C@H]2CC[C@@]3(C)[C@H](CC[C@@H]4[C@@H]3C[C@@H](O)[C@]3(C)[C@@H](C5=CC(=O)OC5)CC[C@]43O)C2)C[C@H](O)[C@@H]1O[C@H]1C[C@H](O)[C@H](O[C@H]2C[C@H](O)[C@H](O[C@@H]3O[C@H](CO)[C@@H](O)[C@H](O)[C@H]3O)[C@@H](C)O2)[C@@H](C)O1`: -90.5% and -91.5%.
In the case of `Cc1nc(Nc2n[nH]c3c2CN(C(=O)N[C@H](CN(C)C)c2ccccc2)C3(C)C)c2sccc2n1`, the values for the cell viability activity in assay [1] and in assay [2] were -73.8% and -79.1%, respectively.
In the same order, the values of `Nc1nc(Nc2ccc(S(N)(=O)=O)cc2)nn1C(=O)c1c(F)cccc1F` are -23.1% and -26.5%.
In the same order, the values of `CC(C)c1ccc(C(=O)N=C(N)N)cc1S(C)(=O)=O` are -25.7% and -5.71%.
The matching figures for `C=C1C(=O)CC2CC3OC3(C)CCC3OC3(C)C[C@H](OC(C)=O)C1C2(C)C` (stereo not given in full): -28.6% and -25.5%.
In the case of `CNC(=O)CN1CCC(Oc2cc3c(Nc4cccc(Cl)c4F)ncnc3cc2OC)CC1`, the cell viability activity is -41.9% in assay [1] and -24.1% in assay [2].
Regarding `NNc1nncc2ccccc12`, the cell viability activity in assay [1] was -46.5%; in assay [2] it was -40.8%.
The matching figures for `C[C@@H](NCCCc1cccc(C(F)(F)F)c1)c1cccc2ccccc12`: -78.1% and -41.7%.
